Among the data in ChEMBL document CHEMBL1961873, “Compounds: GSK PKIS; Assays: Nanosyn kinase panel” (2012) are inhibition values, retold here.

The structures appear in SMILES notation.

For assay [1], the target named is T1, Mitogen-activated protein kinase 12 (Homo sapiens) (UniProt P53778).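 Also: values are averaged p38gamma kinase inhibition readings, compounds tested at 1 µM.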
T1 sequence (whole entry): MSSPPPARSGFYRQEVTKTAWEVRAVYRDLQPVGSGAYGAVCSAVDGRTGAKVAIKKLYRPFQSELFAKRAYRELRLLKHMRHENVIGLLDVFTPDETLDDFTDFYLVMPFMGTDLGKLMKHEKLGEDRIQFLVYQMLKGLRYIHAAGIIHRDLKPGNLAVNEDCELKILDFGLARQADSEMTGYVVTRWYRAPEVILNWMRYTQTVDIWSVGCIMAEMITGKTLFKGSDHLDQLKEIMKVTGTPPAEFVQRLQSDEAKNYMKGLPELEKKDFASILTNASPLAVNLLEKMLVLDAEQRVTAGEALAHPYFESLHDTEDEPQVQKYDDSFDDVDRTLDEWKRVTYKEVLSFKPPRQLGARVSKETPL
Conditions: at 1 µM.

For assay [2], the target named is SRSF protein kinase 1 (Homo sapiens) (UniProt Q96SB4). The note with it: at 0.1 µM.
For assay [3] the target is unchanged. Conditions: at 1 µM.
Assay [4] has as its target Phosphatidylinositol 4,5-bisphosphate 3-kinase catalytic subunit alpha isoform (Homo sapiens) (UniProt P42336). The note with it: at 0.1 µM.
Assay [5] has the same target. The note with it: at 1 µM.
Assay [6] addresses T2, Phosphatidylinositol 4,5-bisphosphate 3-kinase catalytic subunit delta isoform (Homo sapiens) (UniProt O00329).
T2 sequence (whole entry): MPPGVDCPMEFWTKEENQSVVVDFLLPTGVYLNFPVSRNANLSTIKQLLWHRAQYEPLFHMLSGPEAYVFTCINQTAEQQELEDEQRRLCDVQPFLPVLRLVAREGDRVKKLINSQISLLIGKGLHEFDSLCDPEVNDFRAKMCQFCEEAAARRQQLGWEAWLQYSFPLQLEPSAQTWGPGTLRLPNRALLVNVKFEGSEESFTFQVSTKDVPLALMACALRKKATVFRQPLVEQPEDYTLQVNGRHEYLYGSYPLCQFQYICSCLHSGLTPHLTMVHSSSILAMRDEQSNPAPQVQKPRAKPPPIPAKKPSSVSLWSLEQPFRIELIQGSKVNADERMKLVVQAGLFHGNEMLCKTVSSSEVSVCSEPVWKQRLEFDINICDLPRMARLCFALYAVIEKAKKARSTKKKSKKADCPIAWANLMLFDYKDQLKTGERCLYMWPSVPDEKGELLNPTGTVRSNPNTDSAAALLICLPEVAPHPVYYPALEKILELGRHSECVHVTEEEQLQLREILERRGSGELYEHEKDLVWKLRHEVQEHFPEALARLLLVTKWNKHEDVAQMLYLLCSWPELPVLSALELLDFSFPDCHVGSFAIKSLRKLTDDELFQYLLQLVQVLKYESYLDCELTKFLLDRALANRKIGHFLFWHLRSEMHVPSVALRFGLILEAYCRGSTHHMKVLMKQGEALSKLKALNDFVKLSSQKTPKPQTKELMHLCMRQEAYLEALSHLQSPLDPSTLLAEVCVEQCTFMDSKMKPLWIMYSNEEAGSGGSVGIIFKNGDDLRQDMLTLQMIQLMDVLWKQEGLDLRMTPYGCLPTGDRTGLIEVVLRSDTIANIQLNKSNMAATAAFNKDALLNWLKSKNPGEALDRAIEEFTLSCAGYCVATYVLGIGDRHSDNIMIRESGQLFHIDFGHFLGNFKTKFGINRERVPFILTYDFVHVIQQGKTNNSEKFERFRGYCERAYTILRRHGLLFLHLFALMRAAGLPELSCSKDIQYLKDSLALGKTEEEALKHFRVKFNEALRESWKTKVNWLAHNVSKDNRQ
Conditions: at 0.1 µM.

For assay [7], the target named is T2, Phosphatidylinositol 4,5-bisphosphate 3-kinase catalytic subunit delta isoform (Homo sapiens). Conditions: at 1 µM.
The target in assay [8] is Phosphatidylinositol 4-kinase beta (Homo sapiens) (UniProt Q9UBF8). Conditions: at 0.1 µM.
Assay [9] has the same target. Conditions: at 1 µM.
Assay [10] concerns the target Sphingosine kinase 1 (Homo sapiens) (UniProt Q9NYA1). The note with it: at 0.1 µM.
Assay [11] has the same target. The note with it: at 1 µM.
Assay [12] concerns the target T3, Sphingosine kinase 2 (Homo sapiens) (UniProt Q9NRA0).
T3 sequence (whole entry): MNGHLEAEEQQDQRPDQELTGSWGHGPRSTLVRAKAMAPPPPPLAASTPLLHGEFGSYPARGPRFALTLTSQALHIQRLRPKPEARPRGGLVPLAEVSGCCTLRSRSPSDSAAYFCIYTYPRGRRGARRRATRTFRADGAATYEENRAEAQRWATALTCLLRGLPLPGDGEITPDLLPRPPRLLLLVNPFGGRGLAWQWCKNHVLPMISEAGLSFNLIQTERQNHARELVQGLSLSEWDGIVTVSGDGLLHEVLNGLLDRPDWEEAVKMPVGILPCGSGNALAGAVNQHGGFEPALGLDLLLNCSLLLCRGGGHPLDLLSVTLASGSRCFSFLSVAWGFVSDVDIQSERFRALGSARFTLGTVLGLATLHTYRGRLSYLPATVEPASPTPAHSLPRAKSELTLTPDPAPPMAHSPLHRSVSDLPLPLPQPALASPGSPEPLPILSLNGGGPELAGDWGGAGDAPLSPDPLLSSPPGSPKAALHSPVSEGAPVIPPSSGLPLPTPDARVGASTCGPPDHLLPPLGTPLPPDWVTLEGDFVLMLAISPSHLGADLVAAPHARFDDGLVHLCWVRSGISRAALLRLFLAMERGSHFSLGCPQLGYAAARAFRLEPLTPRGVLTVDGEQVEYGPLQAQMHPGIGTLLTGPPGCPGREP
Conditions: at 0.1 µM.

In assay [13] the target is T3, Sphingosine kinase 2 (Homo sapiens). The note with it: at 1 µM.
In assay [14] the target is Casein kinase II subunit alpha (Homo sapiens) (UniProt P68400). Conditions: at 0.1 µM.
Assay [15] shares this target. Conditions: at 1 µM.
The target in assay [16] is T4, Inhibitor of nuclear factor kappa-B kinase subunit alpha (Homo sapiens) (UniProt O15111).
T4 sequence (whole entry): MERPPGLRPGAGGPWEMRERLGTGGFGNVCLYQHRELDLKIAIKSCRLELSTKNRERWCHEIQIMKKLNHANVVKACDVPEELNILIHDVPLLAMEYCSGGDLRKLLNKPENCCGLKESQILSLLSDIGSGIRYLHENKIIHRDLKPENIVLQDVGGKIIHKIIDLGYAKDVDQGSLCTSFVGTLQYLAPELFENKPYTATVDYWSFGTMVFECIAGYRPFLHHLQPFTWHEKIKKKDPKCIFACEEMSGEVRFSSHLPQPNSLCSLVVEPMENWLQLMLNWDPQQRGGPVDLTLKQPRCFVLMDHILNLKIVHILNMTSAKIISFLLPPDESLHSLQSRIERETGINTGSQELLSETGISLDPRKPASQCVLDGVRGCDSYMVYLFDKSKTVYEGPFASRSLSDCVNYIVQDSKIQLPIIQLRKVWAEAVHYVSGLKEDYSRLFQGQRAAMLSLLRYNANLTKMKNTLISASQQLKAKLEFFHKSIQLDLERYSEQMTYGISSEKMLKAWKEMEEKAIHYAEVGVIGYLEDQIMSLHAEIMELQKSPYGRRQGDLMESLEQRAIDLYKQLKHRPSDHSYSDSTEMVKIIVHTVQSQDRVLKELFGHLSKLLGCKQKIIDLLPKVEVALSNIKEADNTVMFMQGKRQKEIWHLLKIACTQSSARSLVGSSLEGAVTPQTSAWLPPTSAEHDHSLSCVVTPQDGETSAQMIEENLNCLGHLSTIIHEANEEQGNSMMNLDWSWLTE
Conditions: at 0.1 µM.

Assay [17] has as its target T4, Inhibitor of nuclear factor kappa-B kinase subunit alpha (Homo sapiens). Conditions: at 1 µM.
For assay [18], the target named is T5, Inhibitor of nuclear factor kappa-B kinase subunit beta (Homo sapiens) (UniProt O14920).
T5 sequence (whole entry): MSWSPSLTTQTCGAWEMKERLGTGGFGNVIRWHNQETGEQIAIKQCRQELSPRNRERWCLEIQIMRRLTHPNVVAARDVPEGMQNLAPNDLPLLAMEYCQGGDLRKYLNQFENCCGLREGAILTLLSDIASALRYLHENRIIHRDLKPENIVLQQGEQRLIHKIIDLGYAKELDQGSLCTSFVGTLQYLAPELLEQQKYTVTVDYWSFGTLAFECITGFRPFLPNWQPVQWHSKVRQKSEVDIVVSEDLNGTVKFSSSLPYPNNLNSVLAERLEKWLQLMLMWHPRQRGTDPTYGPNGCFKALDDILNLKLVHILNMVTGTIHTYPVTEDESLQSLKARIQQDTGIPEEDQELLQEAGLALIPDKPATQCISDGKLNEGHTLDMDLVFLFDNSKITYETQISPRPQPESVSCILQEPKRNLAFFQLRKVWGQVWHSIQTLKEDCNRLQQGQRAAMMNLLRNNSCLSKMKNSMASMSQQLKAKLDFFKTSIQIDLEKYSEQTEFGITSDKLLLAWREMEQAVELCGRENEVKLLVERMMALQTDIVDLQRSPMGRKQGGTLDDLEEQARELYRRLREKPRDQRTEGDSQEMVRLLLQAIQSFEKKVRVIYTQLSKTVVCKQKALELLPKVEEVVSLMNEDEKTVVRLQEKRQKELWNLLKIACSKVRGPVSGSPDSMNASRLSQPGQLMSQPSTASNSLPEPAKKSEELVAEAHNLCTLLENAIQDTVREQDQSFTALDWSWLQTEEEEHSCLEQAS
Conditions: at 0.1 µM.

In assay [19] the target is T5, Inhibitor of nuclear factor kappa-B kinase subunit beta (Homo sapiens). Conditions: at 1 µM.
The target in assay [20] is T6, Inhibitor of nuclear factor kappa-B kinase subunit epsilon (Homo sapiens) (UniProt Q14164).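 Also: mean inhibition of IKKε reported, from the GSK PKIS dataset.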
T6 sequence (whole entry): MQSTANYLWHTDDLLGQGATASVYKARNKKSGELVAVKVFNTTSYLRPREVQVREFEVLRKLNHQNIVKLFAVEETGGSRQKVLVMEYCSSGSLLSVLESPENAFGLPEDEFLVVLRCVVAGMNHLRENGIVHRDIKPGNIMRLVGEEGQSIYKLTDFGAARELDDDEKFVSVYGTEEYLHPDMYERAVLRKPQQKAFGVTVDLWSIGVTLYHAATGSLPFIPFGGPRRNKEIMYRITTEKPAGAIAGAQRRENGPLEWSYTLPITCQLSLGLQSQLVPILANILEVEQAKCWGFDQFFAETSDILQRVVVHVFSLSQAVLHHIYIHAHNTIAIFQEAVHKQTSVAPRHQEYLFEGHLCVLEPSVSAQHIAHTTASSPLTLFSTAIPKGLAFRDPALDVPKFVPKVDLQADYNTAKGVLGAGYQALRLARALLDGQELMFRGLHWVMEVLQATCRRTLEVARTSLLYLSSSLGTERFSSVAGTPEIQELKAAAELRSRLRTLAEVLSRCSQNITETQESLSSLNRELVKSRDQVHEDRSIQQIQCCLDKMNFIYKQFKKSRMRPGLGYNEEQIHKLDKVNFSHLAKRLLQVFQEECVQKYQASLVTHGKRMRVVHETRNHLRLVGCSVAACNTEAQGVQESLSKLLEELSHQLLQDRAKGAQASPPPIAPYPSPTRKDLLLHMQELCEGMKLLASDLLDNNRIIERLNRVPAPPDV
Conditions: at 0.1 µM.

Chain of SRSF protein kinase 1 (Homo sapiens) (Q96SB4 whole entry): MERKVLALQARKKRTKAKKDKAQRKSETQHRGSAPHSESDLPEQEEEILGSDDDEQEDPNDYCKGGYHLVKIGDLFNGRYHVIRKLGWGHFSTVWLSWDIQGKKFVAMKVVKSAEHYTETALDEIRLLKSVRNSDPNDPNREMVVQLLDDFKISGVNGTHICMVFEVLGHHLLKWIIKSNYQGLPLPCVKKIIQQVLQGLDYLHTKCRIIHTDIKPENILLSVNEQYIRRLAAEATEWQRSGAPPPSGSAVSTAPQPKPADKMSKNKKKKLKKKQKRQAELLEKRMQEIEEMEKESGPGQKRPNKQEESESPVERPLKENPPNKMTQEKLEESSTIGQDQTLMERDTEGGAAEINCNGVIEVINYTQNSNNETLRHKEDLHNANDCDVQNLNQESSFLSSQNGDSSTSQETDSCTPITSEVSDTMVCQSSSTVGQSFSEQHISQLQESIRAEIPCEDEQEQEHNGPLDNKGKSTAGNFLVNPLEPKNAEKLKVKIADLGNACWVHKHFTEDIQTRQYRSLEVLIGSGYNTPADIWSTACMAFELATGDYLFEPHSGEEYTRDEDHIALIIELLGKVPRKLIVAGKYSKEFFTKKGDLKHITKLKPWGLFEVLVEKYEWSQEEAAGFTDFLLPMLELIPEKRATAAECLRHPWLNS
Chain of Phosphatidylinositol 4,5-bisphosphate 3-kinase catalytic subunit alpha isoform (Homo sapiens) (P42336 whole entry, canonical isoform): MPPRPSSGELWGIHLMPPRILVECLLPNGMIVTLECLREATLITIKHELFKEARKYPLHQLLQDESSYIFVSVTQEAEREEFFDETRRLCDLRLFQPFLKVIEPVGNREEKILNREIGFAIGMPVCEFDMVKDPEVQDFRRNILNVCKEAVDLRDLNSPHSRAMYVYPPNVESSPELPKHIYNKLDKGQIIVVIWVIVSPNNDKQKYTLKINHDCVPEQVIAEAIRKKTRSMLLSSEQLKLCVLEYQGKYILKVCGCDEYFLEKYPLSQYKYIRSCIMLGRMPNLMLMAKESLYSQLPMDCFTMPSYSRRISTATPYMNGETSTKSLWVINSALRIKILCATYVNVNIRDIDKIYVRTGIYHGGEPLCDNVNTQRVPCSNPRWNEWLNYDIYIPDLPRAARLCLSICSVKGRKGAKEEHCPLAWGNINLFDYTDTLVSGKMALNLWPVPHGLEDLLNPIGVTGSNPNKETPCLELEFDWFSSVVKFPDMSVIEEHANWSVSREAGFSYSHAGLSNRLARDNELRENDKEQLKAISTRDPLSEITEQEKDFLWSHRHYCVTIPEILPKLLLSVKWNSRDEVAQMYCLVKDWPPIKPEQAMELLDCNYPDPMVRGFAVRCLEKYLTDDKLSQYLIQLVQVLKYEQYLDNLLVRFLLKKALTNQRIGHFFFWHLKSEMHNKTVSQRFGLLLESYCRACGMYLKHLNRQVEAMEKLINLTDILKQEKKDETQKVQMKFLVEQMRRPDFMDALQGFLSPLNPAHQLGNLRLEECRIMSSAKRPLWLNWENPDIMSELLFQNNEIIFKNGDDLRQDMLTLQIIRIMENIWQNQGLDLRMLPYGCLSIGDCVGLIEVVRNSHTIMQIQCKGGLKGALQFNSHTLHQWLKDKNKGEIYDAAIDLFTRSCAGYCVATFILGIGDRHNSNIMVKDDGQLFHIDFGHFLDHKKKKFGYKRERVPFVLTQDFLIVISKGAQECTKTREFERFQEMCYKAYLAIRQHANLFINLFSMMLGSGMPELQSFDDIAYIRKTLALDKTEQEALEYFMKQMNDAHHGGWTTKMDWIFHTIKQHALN
Chain of Phosphatidylinositol 4-kinase beta (Homo sapiens) (Q9UBF8 2-816 limits assumed): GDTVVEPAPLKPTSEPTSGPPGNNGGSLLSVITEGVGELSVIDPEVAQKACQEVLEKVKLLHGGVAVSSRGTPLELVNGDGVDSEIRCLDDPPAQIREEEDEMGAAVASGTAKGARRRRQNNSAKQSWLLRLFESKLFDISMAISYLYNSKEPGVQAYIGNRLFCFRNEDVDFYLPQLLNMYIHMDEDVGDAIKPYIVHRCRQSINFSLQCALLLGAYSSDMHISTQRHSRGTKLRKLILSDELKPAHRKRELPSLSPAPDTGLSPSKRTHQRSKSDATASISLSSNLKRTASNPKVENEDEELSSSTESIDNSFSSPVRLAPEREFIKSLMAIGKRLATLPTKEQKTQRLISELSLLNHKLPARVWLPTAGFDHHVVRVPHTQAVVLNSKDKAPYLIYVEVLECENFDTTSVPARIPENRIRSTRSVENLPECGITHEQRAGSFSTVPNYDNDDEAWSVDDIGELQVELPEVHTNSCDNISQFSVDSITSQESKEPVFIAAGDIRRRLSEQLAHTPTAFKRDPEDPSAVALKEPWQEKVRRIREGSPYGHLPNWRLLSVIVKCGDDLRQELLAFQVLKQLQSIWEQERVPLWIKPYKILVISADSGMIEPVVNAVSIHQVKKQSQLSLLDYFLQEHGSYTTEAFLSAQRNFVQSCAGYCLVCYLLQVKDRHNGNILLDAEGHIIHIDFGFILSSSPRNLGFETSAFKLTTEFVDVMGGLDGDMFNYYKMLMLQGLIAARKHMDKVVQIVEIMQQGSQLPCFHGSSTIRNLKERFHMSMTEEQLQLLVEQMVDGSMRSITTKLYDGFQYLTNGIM
Chain of Casein kinase II subunit alpha (Homo sapiens) (P68400 whole entry, looked up): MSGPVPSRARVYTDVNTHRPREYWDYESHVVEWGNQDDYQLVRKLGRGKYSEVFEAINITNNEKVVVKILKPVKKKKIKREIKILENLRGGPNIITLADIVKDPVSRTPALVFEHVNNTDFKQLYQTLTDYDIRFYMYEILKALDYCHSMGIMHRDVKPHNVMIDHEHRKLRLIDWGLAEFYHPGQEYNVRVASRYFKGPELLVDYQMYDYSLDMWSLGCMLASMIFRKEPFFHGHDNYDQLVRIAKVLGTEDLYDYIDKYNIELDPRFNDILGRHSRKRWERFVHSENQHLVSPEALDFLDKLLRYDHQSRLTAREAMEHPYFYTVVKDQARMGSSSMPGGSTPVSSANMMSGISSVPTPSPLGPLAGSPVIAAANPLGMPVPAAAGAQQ
Chain of Sphingosine kinase 1 (Homo sapiens) (Q9NYA1 whole entry): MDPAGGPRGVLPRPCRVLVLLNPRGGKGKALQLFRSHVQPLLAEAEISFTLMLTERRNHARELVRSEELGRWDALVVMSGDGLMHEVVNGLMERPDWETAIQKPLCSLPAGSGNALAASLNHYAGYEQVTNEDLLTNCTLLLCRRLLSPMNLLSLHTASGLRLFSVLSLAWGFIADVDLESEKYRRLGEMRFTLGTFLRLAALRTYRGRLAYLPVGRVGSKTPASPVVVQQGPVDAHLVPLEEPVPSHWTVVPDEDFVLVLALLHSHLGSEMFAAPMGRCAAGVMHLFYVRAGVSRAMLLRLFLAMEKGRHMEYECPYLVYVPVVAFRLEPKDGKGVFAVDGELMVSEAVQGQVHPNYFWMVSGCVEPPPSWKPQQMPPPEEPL

With `Fc1cccc(COc2ccc(Nc3ncnc4sc(-c5cccs5)cc34)cc2Cl)c1`, the inhibition in assay [1] is 0.86%; in [2], 0.18%; in assay [3], -1.11%; in [4] it was 0.9%; in [5], 4.07%; in [6] it was -0.78%. Besides, the inhibition in assay [7] was 2.29%; in [8], 0.44%; in assay [9] it was -0.43%; in [10] it was -1.15%; in assay [11] it was 1.25%; in assay [12], -2.31%. The inhibition in assay [13] was 1.14%; in assay [14], -0.4%; in assay [15] it was 1.52%; in assay [16], 3.55%; in assay [17], 1.01%; in assay [18], 1.1%. Moreover, the values for the inhibition in assay [19] and in [20] were 0.28% and -0.11%, respectively.
In the case of `Cc1ccc(C(=O)NC2CCCCC2)cc1-c1ccc(C(=O)NCC2CC2)cc1`, the inhibition in assay [1] is 1.27%; in assay [2], -2.04%; in assay [3], -2.48%; in assay [4], 1.35%; in assay [5], -0.53%; in assay [6], 1.89%. The inhibition in assay [7] was 1.33%; in assay [8], 3.97%; in assay [9] it was -5.9%; in assay [10], -7.61%; in assay [11] it was -0.86%; in assay [12] it was -0.91%. Besides, the inhibition is -1.61% in assay [13]; 0.66% in [14]; -5.06% in assay [15]; -3.35% in assay [16]; -8.02% in assay [17]; 3.29% in [18]. Also, the inhibition in assay [19] was -2.31%; in assay [20], 1.75%.
On to `CNC(=O)c1cncc(/C=C/c2c(Cl)cccc2Cl)c1`, for which the inhibition in assay [1] was 6.19%; in assay [2] it was -3.5%; in assay [3], -0.45%; in assay [4], 2.99%; in assay [5], 2.83%; in [6] it was 0.54%. Further, the inhibition was 0.66% in assay [7]; -0.69% in [8]; 2.57% in assay [9]; -1.45% in assay [10]; -1.49% in assay [11]; 0.89% in assay [12]. In addition, the inhibition in assay [13] was -2.09%; in assay [14] it was 16.9%; in [15], 14.9%; in assay [16], 1.91%; in [17], 0.72%; in assay [18], 7.67%. Moreover, the inhibition in assay [19] turned out to be 11.4%; in [20] it was 5.94%.
For the compound `COc1cc2c(cc1Nc1nc(N3CCc4ccccc43)c3cc[nH]c3n1)N(C(=O)CN(C)C)CC2`, the inhibition in assay [1] is 1.21%; in assay [2] it was -1.43%; in [3], -3.76%; in assay [4] it was 0.76%; in assay [5], 2.92%; in [6], 1.22%. Further, the inhibition in assay [7] is 3.33%; in assay [8], 1.21%; in assay [9] it was 2.11%; in assay [10], 0.07%; in assay [11], -1.12%; in assay [12] it was -0.36%. The inhibition in [13] is 0.81%; in assay [14], 0.13%; in assay [15], -9.3%; in assay [16] it was 2.9%; in assay [17] it was 0.37%; in assay [18] it was 4.25%. Moreover, the inhibition in assay [19] was -1.42%; in [20] it was 0.88%.
